Data published in PubChem BioAssay.
Where “and” joins values, the source holds several entries; their conditions need not be identical. Equal entries are not always repeated. Calls of active or inactive are those of the source.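 How the source made its calls, unless noted: active means mean inhibition above 46.68%, the untreated control wells mean plus 3 SD; inactive means the rest.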

Assays:
[1] = molecular target: Nuclear receptor coactivator 3 (Homo sapiens) (UniProt Q9Y6Q9); test: SRC3 coactivator transcriptional activity inhibitors, confirmation, cell-based, luminescence, quadruplicate (AID 588792;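 active means mean inhibition over 43.08%, the solvent-only control mean plus 3 SD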;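 further: 0% = DMSO treated cells and 100% = gossypol at 36 µM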); conditions: HEK293 GAL4-SRC3 luciferase reporter, at 3.6 µM, hits give high values
Sequence of Nuclear receptor coactivator 3 (Homo sapiens) (Q9Y6Q9 whole entry, looked up, the tested form may be a part): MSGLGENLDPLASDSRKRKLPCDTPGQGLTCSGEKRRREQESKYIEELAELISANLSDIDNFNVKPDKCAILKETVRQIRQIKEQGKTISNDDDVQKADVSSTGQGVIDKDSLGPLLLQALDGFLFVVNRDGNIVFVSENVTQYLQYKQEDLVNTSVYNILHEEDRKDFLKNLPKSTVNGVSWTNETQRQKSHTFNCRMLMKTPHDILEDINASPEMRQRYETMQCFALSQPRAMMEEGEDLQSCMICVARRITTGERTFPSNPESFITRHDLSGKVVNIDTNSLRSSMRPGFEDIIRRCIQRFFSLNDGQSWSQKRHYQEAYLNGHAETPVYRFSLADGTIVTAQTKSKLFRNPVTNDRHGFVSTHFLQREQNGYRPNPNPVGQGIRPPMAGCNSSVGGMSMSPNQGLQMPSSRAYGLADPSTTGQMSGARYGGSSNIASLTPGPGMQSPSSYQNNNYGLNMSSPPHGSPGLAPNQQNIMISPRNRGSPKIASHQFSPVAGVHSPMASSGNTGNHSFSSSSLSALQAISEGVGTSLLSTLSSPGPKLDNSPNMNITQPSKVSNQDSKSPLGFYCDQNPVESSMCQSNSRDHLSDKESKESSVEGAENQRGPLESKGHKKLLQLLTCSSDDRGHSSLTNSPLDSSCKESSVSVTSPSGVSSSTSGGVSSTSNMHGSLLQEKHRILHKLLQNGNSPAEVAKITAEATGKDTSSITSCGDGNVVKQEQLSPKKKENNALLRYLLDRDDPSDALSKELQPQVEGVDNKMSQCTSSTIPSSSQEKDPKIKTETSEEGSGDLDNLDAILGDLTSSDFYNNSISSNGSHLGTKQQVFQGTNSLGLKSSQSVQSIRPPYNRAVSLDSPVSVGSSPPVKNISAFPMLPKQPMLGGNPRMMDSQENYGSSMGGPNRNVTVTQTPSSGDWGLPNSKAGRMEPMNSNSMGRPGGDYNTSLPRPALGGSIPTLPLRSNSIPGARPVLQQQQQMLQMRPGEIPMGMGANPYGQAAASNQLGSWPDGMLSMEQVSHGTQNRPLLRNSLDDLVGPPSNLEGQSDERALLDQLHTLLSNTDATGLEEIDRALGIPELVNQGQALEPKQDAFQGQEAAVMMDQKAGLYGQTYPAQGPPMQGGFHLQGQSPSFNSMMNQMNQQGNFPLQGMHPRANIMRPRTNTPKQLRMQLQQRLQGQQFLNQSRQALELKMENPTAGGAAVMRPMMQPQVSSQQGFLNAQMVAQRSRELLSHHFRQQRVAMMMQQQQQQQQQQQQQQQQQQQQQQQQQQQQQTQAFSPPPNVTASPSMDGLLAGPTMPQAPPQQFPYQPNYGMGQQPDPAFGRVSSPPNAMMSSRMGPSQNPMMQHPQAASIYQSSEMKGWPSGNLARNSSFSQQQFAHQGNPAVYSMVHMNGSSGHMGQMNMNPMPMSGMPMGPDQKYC

[2] = system: transactivating tegument protein VP16 (Human herpesvirus 1), Gal4-VP16 luciferase reporter; test: VP16 transactivation inhibitors, counter-screen for SRC3 inhibitor project, cell-based, luminescence, high throughput (AID 588794; in the data active means inhibition above about 30%); conditions: mammalian cells, VP16-driven luciferase reporter luminescence; at 3.6 µM; hits give high values
[3] = molecular target: Nuclear receptor coactivator 1 (Homo sapiens) (UniProt Q15788); test: SRC1 coactivator transcriptional activity inhibitors, confirmation, cell-based, luminescence, quadruplicate (AID 588820); conditions: HEK293 GAL4-SRC1 luciferase reporter, at 3.6 µM, hits give high values;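 further: 0% = DMSO wells and 100% = gossypol 36 µM treated wells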
Sequence of Nuclear receptor coactivator 1 (Homo sapiens) (Q15788 whole entry, looked up, the tested form may be a part): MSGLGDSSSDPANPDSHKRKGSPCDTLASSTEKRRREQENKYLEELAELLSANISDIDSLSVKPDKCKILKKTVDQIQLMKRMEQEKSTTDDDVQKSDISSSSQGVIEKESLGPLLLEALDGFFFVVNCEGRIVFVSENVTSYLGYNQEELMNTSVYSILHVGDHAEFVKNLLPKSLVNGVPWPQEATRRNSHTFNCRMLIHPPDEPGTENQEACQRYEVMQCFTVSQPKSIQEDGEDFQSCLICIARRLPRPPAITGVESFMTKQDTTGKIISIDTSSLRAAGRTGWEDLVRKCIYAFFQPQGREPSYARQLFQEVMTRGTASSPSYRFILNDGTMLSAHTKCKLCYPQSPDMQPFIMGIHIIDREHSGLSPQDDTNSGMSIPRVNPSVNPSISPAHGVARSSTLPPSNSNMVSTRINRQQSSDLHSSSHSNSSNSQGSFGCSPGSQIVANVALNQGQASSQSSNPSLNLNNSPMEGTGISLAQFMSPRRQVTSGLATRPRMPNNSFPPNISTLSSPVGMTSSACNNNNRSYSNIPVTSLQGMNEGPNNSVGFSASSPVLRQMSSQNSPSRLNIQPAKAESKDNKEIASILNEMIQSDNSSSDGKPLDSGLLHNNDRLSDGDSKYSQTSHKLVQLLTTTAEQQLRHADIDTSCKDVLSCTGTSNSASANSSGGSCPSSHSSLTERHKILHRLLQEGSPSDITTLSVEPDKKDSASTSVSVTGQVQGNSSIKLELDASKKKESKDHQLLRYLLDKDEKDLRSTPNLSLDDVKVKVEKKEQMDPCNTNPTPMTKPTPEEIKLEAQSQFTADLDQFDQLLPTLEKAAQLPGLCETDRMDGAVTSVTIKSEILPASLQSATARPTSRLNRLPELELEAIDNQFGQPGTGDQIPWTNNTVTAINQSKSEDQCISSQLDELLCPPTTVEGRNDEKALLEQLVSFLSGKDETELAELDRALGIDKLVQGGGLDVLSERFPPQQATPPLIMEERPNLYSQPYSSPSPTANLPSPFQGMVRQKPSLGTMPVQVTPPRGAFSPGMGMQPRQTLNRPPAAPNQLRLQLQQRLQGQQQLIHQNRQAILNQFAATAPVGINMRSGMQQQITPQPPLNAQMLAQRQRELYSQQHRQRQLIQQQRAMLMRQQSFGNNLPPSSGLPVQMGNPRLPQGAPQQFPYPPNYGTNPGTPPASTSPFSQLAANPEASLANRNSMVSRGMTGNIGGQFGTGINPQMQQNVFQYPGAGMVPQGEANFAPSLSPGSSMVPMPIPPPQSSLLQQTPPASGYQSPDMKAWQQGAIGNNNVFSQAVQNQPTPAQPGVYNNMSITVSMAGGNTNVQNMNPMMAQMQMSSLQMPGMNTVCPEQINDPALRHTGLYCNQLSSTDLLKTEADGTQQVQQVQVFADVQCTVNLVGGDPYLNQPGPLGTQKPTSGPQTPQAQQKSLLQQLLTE

[4] = VP16 transactivation inhibitors, counter-screen for SRC1 inhibitor project, cell-based, luminescence, high throughput (AID 588824; in the data active means inhibition above about 25%); conditions: cell-based VP16 transactivation luciferase luminescence; at 3.6 µM; hits give high values
[5] = system: transactivating tegument protein VP16 (Human herpesvirus 1); test: VP16 transactivation reporter inhibitors, counter-screen for SRC2 inhibitor project, cell-based, luminescence, single concentration (AID 652007; in the data active means inhibition above about 36%); conditions: cell-based VP16 transactivation luciferase reporter, at 8.9 µM, hits give high values
[6] = molecular target: Nuclear receptor coactivator 2 (Homo sapiens) (UniProt Q15596); test: SRC2 coactivator transcriptional activity inhibitors, confirmation, cell-based, luminescence, HEK293, triplicate (AID 652008;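 active means mean inhibition above 46.5%, the solvent-only control mean plus 3 SD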;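 further: 0% = DMSO-treated cells and 100% = Gossypol at 36 µM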); conditions: HEK293 GAL4-SRC2 luciferase reporter, at 8.9 µM, hits give high values
Sequence of Nuclear receptor coactivator 2 (Homo sapiens) (Q15596 whole entry, looked up, the tested form may be a part): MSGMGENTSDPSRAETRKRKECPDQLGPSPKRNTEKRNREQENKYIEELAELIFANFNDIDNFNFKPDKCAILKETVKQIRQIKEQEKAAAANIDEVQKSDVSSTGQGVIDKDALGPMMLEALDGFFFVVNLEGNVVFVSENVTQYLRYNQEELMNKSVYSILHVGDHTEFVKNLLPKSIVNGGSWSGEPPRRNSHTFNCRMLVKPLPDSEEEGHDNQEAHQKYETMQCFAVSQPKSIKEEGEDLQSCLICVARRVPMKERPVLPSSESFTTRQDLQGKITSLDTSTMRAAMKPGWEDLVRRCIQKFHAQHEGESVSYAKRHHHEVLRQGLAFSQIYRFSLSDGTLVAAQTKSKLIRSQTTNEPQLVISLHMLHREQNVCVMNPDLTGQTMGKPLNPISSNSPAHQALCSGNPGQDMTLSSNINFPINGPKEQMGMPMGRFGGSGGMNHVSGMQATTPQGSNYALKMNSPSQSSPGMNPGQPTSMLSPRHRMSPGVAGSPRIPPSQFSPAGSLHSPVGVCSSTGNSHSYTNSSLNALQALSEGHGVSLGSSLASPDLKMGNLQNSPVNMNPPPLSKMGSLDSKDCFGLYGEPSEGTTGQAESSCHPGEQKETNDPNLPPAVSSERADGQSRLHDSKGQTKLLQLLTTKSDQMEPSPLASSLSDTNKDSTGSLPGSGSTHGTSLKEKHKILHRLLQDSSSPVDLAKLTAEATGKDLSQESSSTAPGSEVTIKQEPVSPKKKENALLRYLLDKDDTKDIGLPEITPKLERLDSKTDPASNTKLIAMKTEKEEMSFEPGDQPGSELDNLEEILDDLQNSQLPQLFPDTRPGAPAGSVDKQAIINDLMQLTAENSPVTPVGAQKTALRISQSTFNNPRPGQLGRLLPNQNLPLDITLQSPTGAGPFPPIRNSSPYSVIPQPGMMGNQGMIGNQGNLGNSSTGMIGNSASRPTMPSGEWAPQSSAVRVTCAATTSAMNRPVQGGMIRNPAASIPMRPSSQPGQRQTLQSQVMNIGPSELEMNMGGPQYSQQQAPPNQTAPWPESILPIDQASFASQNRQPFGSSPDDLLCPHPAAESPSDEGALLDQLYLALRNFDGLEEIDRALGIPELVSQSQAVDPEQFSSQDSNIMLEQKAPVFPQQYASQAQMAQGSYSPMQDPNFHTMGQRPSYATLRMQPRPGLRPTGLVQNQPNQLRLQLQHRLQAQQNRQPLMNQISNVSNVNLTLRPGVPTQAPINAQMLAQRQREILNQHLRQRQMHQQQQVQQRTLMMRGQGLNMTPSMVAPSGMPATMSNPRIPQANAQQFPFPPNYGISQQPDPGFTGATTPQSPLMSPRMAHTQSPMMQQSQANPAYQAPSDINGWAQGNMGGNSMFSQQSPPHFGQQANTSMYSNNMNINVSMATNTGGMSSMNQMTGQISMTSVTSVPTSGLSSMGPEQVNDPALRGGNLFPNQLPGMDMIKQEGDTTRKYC

Measured: inhibition

Cc1csc(SCC(=O)c2cc(C)n(Cc3cccs3)c2C)n1
inactive: [1] 9.06% | [2] -12.3% | [3] -81.8% | [4] -42.6% | [5] -28.2% | [6] 31.4%

CC(C)(C)c1ccc(C(=O)NCCOc2ccccc2F)cc1
inactive: [1] 10.1% | [2] -2.97% | [3] -61% | [4] -47.6% | [5] -20.4%
active: [6] 47.8%

CC(C)c1ccc(/C=C2\SC(=S)N(CCC(=O)N3CCCCC3CCO)C2=O)cc1 (stereo not drawn)
active: [6] 76.4%
inactive: [1] 23.5% | [2] -27.8% | [3] 10.1% | [4] -48.1% | [5] -75%

COCCn1c(C)cc(C(=O)COC(=O)c2cccc(O)c2)c1C
active: [5] 37.3% | [6] 51.1%
inactive: [1] 2.54% | [2] 0.92% | [3] -62.8% | [4] -32.7%

CCc1cc(-c2[nH]ncc2-c2ccc3c(c2)OCO3)c(O)cc1O
active: [1] 59.9% | [2] 34.5% | [4] 39.8%
inactive: [3] 27.7% | [5] 30.3% | [6] 18.2%

CC1=C(C(=O)OCc2ccc3c(c2)OCO3)C(c2ccc(O)c([N+](=O)[O-])c2)NC(=O)N1 (stereo not drawn)
inactive: [5] 20.7% | [6] 33.6%
active: [1] 60% | [2] 37.2% | [3] 58.6% | [4] 35.7%

O=C(N/N=C/c1cc([N+](=O)[O-])ccc1O)NC12CC3CC(CC(C3)C1)C2
inactive: [1] 19% | [2] 15.1% | [3] -3.01% | [4] 10.3% | [5] -0.05% | [6] 42.3%

Cc1ccc(Sc2c(C=O)c3ccccc3n2C)cc1
inactive: [5] 7.13% | [6] 42.5%
active: [1] 63.2% | [2] 42.4% | [3] 54% | [4] 46.9%

Cc1cccc(Nc2ncnc3ccc(Br)cc23)c1
active: [2] 32.6% | [4] 25.8%
inactive: [1] 38.9% | [3] 32.8% | [5] 0.23% | [6] 29.7%

CCOC(=O)NNC(=O)CCn1c2c(c3ccccc31)CCCC2
active: [1] 54.1% | [2] 43.4% | [3] 51.3% | [4] 37%
inactive: [5] 1.39% | [6] 39.1%

NC(=O)c1sc2nc3c(c(-c4cccs4)c2c1N)CCCCC3
active: [1] 83.3% | [2] 58.4% | [3] 77.6% | [4] 65% | [6] 60.3%
inactive: [5] 7.38%

CCc1c(C)nc2ccc(Br)cc2c1SCCC#N
inactive: [5] 9.39% | [6] 34.7%
active: [1] 58.4% | [2] 44.3% | [3] 66.9% | [4] 33.5%

Cc1c(/C(O)=C2/C(=O)C(=O)N(CCN3CCOCC3)C2c2ccco2)cnn1-c1ccccc1 (stereo not drawn)
inactive: [1] 23.3% | [2] 5.75% | [3] -20.6% | [4] -37.5% | [5] -7.38% | [6] 39%

COc1ccc2[nH]c(=O)c3c(c2c1)OC(C)(C)C=C3
active: [1] 77.6% | [2] 41.7% | [3] 69.9% | [4] 44% | [6] 51.3%
inactive: [5] 9.64%

O=C(CCCc1nc(-c2ccccc2Cl)no1)NC1CCCC1
active: [6] 92.2%
inactive: [1] 36.4% | [2] -6.22% | [3] 22.9% | [4] -0.83% | [5] 26.2%

COc1ccc(C(=O)CN2C(=O)c3ccccc3S2(=O)=O)cc1
inactive: [3] -21.8%
active: [1] 57.4% | [2] 57.1% | [4] 55.6% | [5] 72.1% | [6] 78.4%

COc1ccc(Nc2ccnc3ccccc23)cc1
active: [2] 30.3% | [3] 52.8% | [4] 26.4%
inactive: [1] 41.8% | [5] -20.9% | [6] 30%

Cc1nnc(SCC(=O)N2CCC(c3noc4ccc(F)cc34)CC2)s1
inactive: [5] 6.59% | [6] 44.8%
active: [1] 85.1% | [2] 48.4% | [3] 69.4% | [4] 45.1%

c1ccc2c(-c3ccc4nncn4c3)cncc2c1
inactive: [5] -5.43% | [6] 46.3%
active: [1] 79% | [2] 54.1% | [3] 65.9% | [4] 56.4%

c1ccc(CNc2ncnc3ccccc23)cc1
inactive: [3] 17.6% and 34.3% | [5] 14%
active: [1] 47% | [2] 44.9% | [4] 34.9% and 44% | [6] 48.8%

Nc1ccc2c(c1)OC1(CCCC1)O2
inactive: [1] 10.9% | [2] 4.56% | [3] -18.7% | [4] 15.4% | [5] -13% | [6] 45.4%

c1cc(-c2cnc3cccnn23)c2cccnc2c1
active: [1] 65.8% | [2] 42.7% | [3] 57.9% | [4] 40.2%
inactive: [5] -9.33% | [6] 26.5%

COc1cc2ccccc2ccc1=NO
active: [1] 60.1% | [2] 38% | [3] 56.5% | [4] 32.9% | [6] 59.6%
inactive: [5] 19.7%

CC(/C=C1\SC(=O)N(CCCC(=O)O)C1=O)=C\c1ccccc1
active: [1] 79% | [2] 73.6% | [3] 71.9% | [4] 69.2% | [5] 90.3% | [6] 95.4%

COC(=O)Cc1[nH]n(-c2nc3ccccc3s2)c(=O)c1C(C)=Nc1ccc(OC)cc1
active: [1] 85.2% | [2] 78.4% | [3] 71.8% | [4] 73.8% | [5] 91.5% | [6] 93.9%

Cc1csc(SCC(=O)Nc2cccc3nsnc23)n1
inactive: [5] -58.8% | [6] 19.4%
active: [1] 66.3% | [2] 35.1% | [3] 57.9% | [4] 37.7%

CCN(CC)c1ccc(/C=N/Nc2nc(C)cc(=O)[nH]2)c(O)c1
inactive: [5] -39.4% | [6] 29.6%
active: [1] 87.7% | [2] 78.7% | [3] 67.1% | [4] 74.3%

Cc1ccc(-n2c(C)c([N+](=O)[O-])c3ccc(O)c(CN(C)C)c32)cc1
inactive: [5] 2.96% | [6] 41.4%
active: [1] 76.7% | [2] 51.9% | [3] 63.4% | [4] 49.5%

CN(C)c1ccc(C(=S)Nc2ccccc2)cc1
active: [6] 51.1%
inactive: [1] 39.1% | [2] 13.3% | [3] -21.5% | [4] -24.4% | [5] -5.11%

CCn1c(Oc2ccc(F)cc2)nc2c1c(=O)n(C)c(=O)n2C
inactive: [1] 33.6% | [3] 39.9% | [4] 23.5% | [5] 2.83% | [6] 30.9%
active: [2] 29.8%

CCOc1ccc(/C=C2\SC(=S)N(CCC(=O)O)C2=O)cc1
inactive: [1] 29% | [2] -33.1% | [3] 39.5% | [4] -38.8% | [5] -7.9%
active: [6] 84.6%

COCC(C)n1c(C)cc(C(=O)COC(=O)c2cccn2C)c1C (stereo not drawn)
inactive: [1] 9.47% | [2] -13.8% | [3] -58.2% | [4] -61%
active: [5] 48.1% | [6] 57.2%

CC(=O)/C(N=Nc1ccc2c(c1)OCCO2)=C(\C)O
inactive: [2] -50.6% | [3] 22.6% | [4] -66.6% | [5] -9.49%
active: [1] 45.3% | [6] 65.4%

CCn1c(Oc2ccccc2C)nc2c1c(=O)n(C)c(=O)n2C
active: [1] 51.9% | [2] 34.7% | [3] 51.5% | [4] 30.6%
inactive: [5] 14.5% | [6] 40.9%

C=CCN(CC=C)c1ncnc2[nH]ncc12
active: [1] 71.4% | [2] 50.9% | [3] 53.9% | [4] 45.2%
inactive: [5] -8.17% | [6] 34.4%

CC(=O)c1cccc(-c2csc3ncnc(Sc4nnnn4C)c23)c1
active: [4] 30.8%
inactive: [1] 33% | [2] 20.4% | [3] 6.55% | [5] 24% | [6] 15.9%

CC1(Cc2ccc(Cl)cc2)C(=O)Nc2ccc(-c3cccnc3)cc21 (stereo not drawn)
inactive: [5] 6.39%
active: [1] 73.7% | [2] 49.3% | [3] 59.2% | [4] 52.8% | [6] 53.2%

CCOc1ccc(Nc2ncnc3ccc([N+](=O)[O-])cc23)cc1
active: [1] 70% | [2] 43.6% | [3] 65.8% | [4] 53.7% | [6] 47.4%
inactive: [5] -19.7%

Cc1noc(/C=C/c2ccccn2)c1[N+](=O)[O-]
active: [1] 54.6% | [2] 47.8% | [3] 48.4% | [4] 37%
inactive: [5] 25.9% | [6] 29.3%

CCN(CC)Cc1c(O)ccc2c([N+](=O)[O-])c(C)n(-c3ccc(OC)cc3)c12
active: [1] 69% | [2] 50.9% | [3] 68.7% | [4] 54.7%
inactive: [5] 15.8% | [6] 41.4%

OCCN(CCO)CC(O)COc1ccc(C23CC4CC(CC(C4)C2)C3)cc1 (stereo not drawn)
inactive: [1] 23.8% | [2] 18.7% | [3] 15.1% | [4] 8.76%
active: [5] 61.9% | [6] 81.9%

COc1ccc2ncn(-c3ccccc3)c2c1
inactive: [3] 46.1% | [4] 23.7% | [5] -12.1% | [6] 38.2%
active: [1] 49.2% | [2] 32.7%

CC(C)(C)c1ccc(Oc2ccc(NC(=O)c3ccccc3C(=O)O)cn2)cc1
inactive: [1] 4.23% | [2] 10.3% | [3] 2.66% | [4] 7.37%
active: [5] 39.5% | [6] 62.4%
